# Screens as filed in PubChem.
# This excerpt belongs to a sample that is enriched for hits.
# GALR2 antag: GALR2 antagonists in receptor-expressing cells, primary screen. 0.39% of 140,000 active. antagonist mode. inhibition, % at 4 µM. Galanin receptor type 2 (Homo sapiens), O43603; in the data active means inhibition above about 27%;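 further: cells stimulated with galanin 1-16 at roughly its EC80; 0% = agonist challenge control and 100% = basal control without agonist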
# PostGolgi ctrl: growth inhibition of yeast control strain, primary screen, counter-screen for post-Golgi transport modulator project; efflux-deficient yeast background strain, growth absorbance A615, 16 h; inhibition, % at 10 µM; 5% of 98,000 active; AID 738, 2007
# S1P2 antag: human S1P2 receptor antagonists, primary screen, cell-based; cell-based S1P2 antagonist assay, inhibition at 5 uM; inhibition, % at 5 µM; 0.21% of 97,000 active; in the data active means inhibition above about 45%;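 further: CRE beta-lactamase reporter cells expressing human S1P2 stimulated with S1P; 0% = agonist at EC80 alone and 100% = agonist plus reference antagonist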
# Target sequence (O95136 whole entry, looked up): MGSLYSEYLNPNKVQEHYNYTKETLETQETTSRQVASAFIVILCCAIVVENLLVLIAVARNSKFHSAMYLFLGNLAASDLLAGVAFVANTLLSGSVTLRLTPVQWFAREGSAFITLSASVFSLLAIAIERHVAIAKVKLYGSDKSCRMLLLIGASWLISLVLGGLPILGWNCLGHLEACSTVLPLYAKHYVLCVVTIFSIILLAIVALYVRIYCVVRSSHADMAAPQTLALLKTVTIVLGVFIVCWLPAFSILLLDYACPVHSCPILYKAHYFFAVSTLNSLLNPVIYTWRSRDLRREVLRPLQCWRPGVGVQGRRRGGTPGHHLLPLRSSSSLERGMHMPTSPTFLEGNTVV
# S1P2 ag: S1P2 receptor agonists, primary screen, cell-based; Sphingosine 1-phosphate receptor 2 (Homo sapiens), O95136; S1P2-expressing cell line, agonist reporter read-out; activation, % at 4.5 µM; 0.46% of 97,000 active; in the data active means activation above about 16%;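 further: 0% = vehicle low control and 100% = maximal reference agonist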
# GALR2 agonist: GALR2 receptor agonists, primary screen, cell-based | Galanin receptor type 2 (Homo sapiens), O43603 | GALR2-expressing cells, agonist activation read-out | activation, % (test concentration not listed) | 0.48% of 140,000 active | AID 803, 2007; in the data active means activation above about 5%, passing the limit was not always enough;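 further: 0% = vehicle buffer wells and 100% = reference agonist at full effect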
# PostGolgi yeast: phenotypic screen on post-Golgi transport, primary screen | inhibition, % at 10 µM | 0.9% of 98,000 active | post-Golgi transport phenotypic cell assay;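 further: yeast cells grown in 1536-well plates; yeast grown about 18 h at 30C before absorbance read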
# * hit, by the source's call; . = no result given. Unless noted, no stated cut-off is given here; in the data, active means inhibition above about 30%; inactive means the rest.
SMILES,GALR2 antag,PostGolgi ctrl,S1P2 antag,S1P2 ag,GALR2 agonist,PostGolgi yeast
O=c1[nH][nH]c(-c2ccccc2)c1C=Nc1cccc(Cl)c1,0.4,5.0,24.9,-1.7,-1.6,-1.0
COc1ccc(OC)c(C(C)NC=O)c1 (configuration not stated),-15.9,39.4*,-14.1,-0.5,-1.6,3.8
Cc1cccc(NC(NC(=O)c2ccccc2[N+](=O)[O-])C(Cl)(Cl)Cl)c1 (configuration not stated),2.4,.,.,.,-0.8,.
O=C(NCCc1ccccc1)C1(c2ccccc2)CC1(Cl)Cl (configuration not stated),-24.5,39.0*,9.3,-4.9,-0.7,5.0
O=C(NCc1ccccc1)c1ccc(N2C(=O)C3CCCCC3C2=O)cc1 (configuration not stated),-0.5,.,.,.,-1.0,.
CONc1nc(NC(C)(C)C)nc(OCC#N)n1,4.4,.,.,.,-0.7,.
COc1ccc(C(=O)Nc2cccc(-c3nnc(-c4ccco4)o3)c2)cc1,1.4,30.8*,23.2,-5.8,-1.7,0.0
CCOC(=O)c1cnn(CC2CCCCC2)c1N,-1.6,5.6,.,.,-1.1,3.7
Cc1ccc(SCc2[nH]nc3c2C2(CCSCC2)C(C#N)=C(N)O3)cc1,-7.7,17.6,-10.7,-5.0,0.0,1.2
CCOC(=O)c1sc2nc(CC(=O)OC)nc(N3CCN(c4ccccn4)CC3)c2c1C,-14.1,30.1*,-28.0,8.4,0.8,1.6
CCOC(=O)c1c(-c2ccccc2)nc2ccc(C)cn12,-3.2,31.3*,-13.0,5.8,0.9,-36.2
Nc1c(C(=O)c2ccc(Br)s2)oc2ccccc12,20.3,36.6*,13.6,-4.7,0.5,2.5
CCOc1cc(/C=C2\CCCC(C(=O)C(F)(F)F)=C2O)ccc1O,8.1,.,.,.,0.4,.
CCSc1cc(N2CCCC2)nc(-c2ccccc2Cl)n1,-5.5,.,.,.,-0.5,.
CC1(C(=O)NCc2ccccn2)C=CCN1C(=O)c1ccccc1 (configuration not stated),-5.3,.,.,.,-2.8,.
CCC(=O)Nc1nnc(SCC(=O)c2ccc3c(c2)Cc2ccccc2-3)s1,-8.0,0.9,15.4,-5.7,-3.1,-1.5
CCN(C1CCCCC1)S(=O)(=O)c1ccc(OC)c(C)c1,-5.1,35.5*,-5.4,-6.3,-0.1,14.5
O=C(CSc1nnc(-c2ccccn2)n1Cc1ccco1)c1ccccc1,10.1,31.0*,-7.0,-1.4,0.2,1.8
Nc1nc(-c2ccccc2)cc(-c2ccccc2O)n1,18.3,35.2*,12.4,-14.1,-1.7,53.8*
O=[N+]([O-])c1cc(C(F)(F)F)ccc1NCCNC(=S)Nc1ccc(Cl)cc1,-7.2,91.2*,-7.5,-2.9,-2.6,82.1*
Oc1ccc(-c2nccc(-c3cccs3)n2)cc1,5.1,15.4,13.3,-1.8,-1.2,-2.1
CC(=O)CC(=O)Nc1ccc(Nc2ccccc2)cc1,19.2,.,.,.,-0.3,.
COc1ccc(C(=O)Nc2ccc(-c3ccc(NC(=O)c4ccc(OC)cc4)c(OC)c3)cc2OC)cc1,-2.0,.,.,.,6.2*,.
O=C1C(=O)c2c(C(=O)c3ccccc3)coc2-c2ccccc21,1.2,45.0*,7.6,-7.7,-1.9,58.6*
Cc1onc(-c2ccccc2)c1C(N)=O,6.3,41.8*,10.9,-3.9,-1.2,3.8
SMILES,GALR2 antag,PostGolgi ctrl,S1P2 antag,S1P2 ag,GALR2 agonist,PostGolgi yeast
CCOc1ncccc1C(=O)OCC(=O)Nc1cc(C)ccc1C,7.2,7.9,-0.5,20.7*,-3.1,-4.4
O=C(Nc1ccc(Cl)cc1)N(Cc1nc2ccccc2c(=O)[nH]1)Cc1cccs1,-24.2,.,.,.,0.6,.
O=C(/C=C/c1ccco1)NC(=S)NNC(=O)c1ccco1,-3.5,.,-23.9,-6.2,-2.8,.
CC(=C/c1ccccc1)/C=N/n1c(-c2ccco2)n[nH]c1=S,5.8,33.4*,12.7,-6.8,-1.0,8.6
O=C(Nc1nccs1)c1csc2c1CCCC2,-2.2,.,-25.7,1.4,-0.9,.
CCOC(=O)C1CCN(c2ncnc3c2oc2ccc(Cl)cc23)CC1,-6.3,33.3*,-34.6,-3.2,-1.2,4.7
